# Assay results reported in publication PMC4552634, “A New Set of Chemical Starting Points with Plasmodium falciparum Transmission-Blocking Potential for Antimalarial Drug Discovery” (PLoS ONE, 2015).
# Like-named read-outs stand apart in the source and are kept apart here. The campaign covered roughly 13,000 compounds. About 3,200 (25%) showed an effect of 50% or more. The list shows a part of the results.
# System: P. falciparum stage V gametocytes
# Design: BacTiter-Glo ATP luminescence viability of purified stage V gametocytes in 384-well plates, per cent inhibition versus DMSO
# Conditions: 48 h, 5 µM, inhibitor
SMILES,% Inhibition,% Inhibition (% Inhibition)
CS(=O)(=O)c1cc2c(Nc3ccc(N4CCOCC4)cc3)c(C(N)=O)cnc2cc1Br.Cl [TCMDC-135826],40.37%,–
CC[C@H](N=C(Nc1ccc(C#N)cc1O)Nc1cccc(Cl)c1Cl)c1ccccc1 [TCMDC-140225],74.86%,–
COc1cc(N(Cc2ccc(F)cc2)C(=O)c2ccc(-c3ccccc3)cc2)ccc1OCCN1CCCC1 [TCMDC-140662],28.65%,–
CCOC(=O)c1cc(Cl)cc(Cl)c1OCCCON1C(N)=NC(N)=NC1(C)C [TCMDC-131703],21.46%,–
COc1ccc(Nc2ncc(C#N)c(Nc3ccccc3C(N)=O)n2)cc1N1CCN(C)CC1 [TCMDC-134117],-97.62%,–
COc1ccc(NC(=O)[C@H](Cc2ccccc2)Nc2cc(C)nc(NCCc3ccc(F)cc3)n2)cc1 [TCMDC-134786],103.7%,–
Cc1ccc(NC(=O)c2cccc(CN3CCCN(Cc4cccc(O)c4)CC3)c2)cc1F [TCMDC-135959],-11.31%,–
O=C(/C=C/c1ccccc1Cl)NC1CCC(CN2CCC(c3c[nH]c4ccncc34)CC2)CC1 (stereo not drawn) [TCMDC-140110],79.76%,–
Cc1cccc(CN2CCC(Oc3ccc(NC(=O)c4cccs4)cc3Cl)CC2)n1 [TCMDC-133964],24.07%,–
CCC1(CC)C(=O)N=C(N2CCCCC2)N(C)C1=O [TCMDC-124231],77.81%,–
O=C(/C=C/c1ccc(Cl)c(Cl)c1)NCCCCCN1CCCN(C(=O)Nc2cccc(F)c2)CC1 [TCMDC-135745],-38.92%,–
CC(Oc1ccc(Cl)cc1Cl)c1nc(-c2ccc(NC(=O)c3ccco3)cc2)no1 (stereo not drawn) [TCMDC-124355],-1.611%,–
CCN(CCCN1CCCC1)c1cc(C)nc(Nc2ccc(Cl)cc2)n1 [TCMDC-137224],44.32%,–
Cc1noc(-c2ccc3c(c2)CCN(CCC2CCC(NC(=O)c4cc5ccccc5[nH]4)CC2)CC3)n1 (stereo not drawn) [TCMDC-139876],-74.07%,–
CCN(CC)CCCC(C)Nc1c2cc(OC)ccc2nc2cc(Cl)c([N+](=O)[O-])cc12 (stereo not drawn) [TCMDC-138329],-1.262%,–
CC(C)[C@H](NC(=O)c1ccc(O)c(-c2ccc(Cl)c(Cl)c2)c1)C(=O)NCCN1CCCC1 [TCMDC-140828],38.9%,–
Fc1cc(Cl)ccc1Nc1ccnc2cc(-c3ccc(CN4CCNCC4)o3)ccc12 [TCMDC-138394],83.09%,–
CCC(CC(C)C(=O)O)=C(c1ccccc1)c1ccccc1 (stereo not drawn) [TCMDC-131707],-2.137%,–
COc1ccc(NC(=O)c2ccc(OCCCCCCCOc3ccc(C(=O)Nc4ccc(OC)c(N5CCN(C)CC5)c4)cc3)cc2)cc1N1CCN(C)CC1 [TCMDC-139007],102%,–
Cn1cncc1C(=O)Nc1cccc(-c2csc(-c3nc4ccccc4[nH]3)c2)c1 [TCMDC-132396],-5.264%,–
Cc1cc(NC(=O)c2cccs2)ccc1OC1CCN(Cc2ccc(C#N)cc2)C1 (stereo not drawn) [TCMDC-133960],27%,–

SMILES,% Inhibition,% Inhibition (% Inhibition)
Nc1cccc(CNCc2cccc(-c3ccc(-c4nc5ccccc5[nH]4)cc3)c2)c1.O=C(O)C(F)(F)F [TCMDC-132940],-44.43%,–
CCC1CN2CCc3c([nH]c4ccccc34)[C@@H]2C[C@@H]1CC1NCCc2cc(OC)c(OC)cc21 (stereo partly drawn) [TCMDC-142009],–,-17.31%
O=C(NCc1ccc(Cl)c(Cl)c1)c1ccc(-c2nc3ccc(F)cc3[nH]2)cc1 [TCMDC-140448],-30.61%,–
CCNC(=O)CCc1cccc(Br)c1 [TCMDC-137648],26.26%,–
CCOc1ccc(-n2nc3c(Cl)nnc(-c4ccccc4)c3c2-c2ccccc2)cc1 [TCMDC-123899],-2.574%,–
Fc1ccc2nc(-c3ccc(-c4ccc(CNCCc5ccncc5)cc4)s3)[nH]c2c1 [TCMDC-132848],-14.58%,–
CC1(C)N=C(N)N=C(N)N1OCOc1cc(Cl)c(Cl)cc1Cl [TCMDC-131783],42.76%,–
COc1ccc(NC(=O)Nc2cccc(-c3cccc(-c4nc5ccccc5[nH]4)c3)c2)cc1 [TCMDC-133246],-3.32%,–
CC1(C)Cc2c([nH]c3ccccc23)C(CCCCCCCCC2=NC(C)(C)Cc3c2[nH]c2ccccc32)=N1 [TCMDC-137565],110.1%,–
CCNc1cc(C)nc(Nc2ccc(NC(=O)c3ccccc3Cl)cc2)n1 [TCMDC-124986],-9.535%,–
CC[C@H]1CN2CC[C@H]1C[C@H]2[C@H](O)c1cc(-c2ccc(C)cc2)nc2ccc(OC)cc12 [TCMDC-141192],31.69%,–
CC(C)COc1ccc(Cl)cc1Cc1nc(-c2nc3ccc(CN4CCCC4)cc3[nH]2)co1 [TCMDC-136810],-7.137%,–
N#Cc1ccc(NC(=NCc2ccc(Cl)cc2Cl)Nc2cccc(Cl)c2Cl)c(O)c1 [TCMDC-140224],-0.417%,–
Fc1cccc(Nc2nc(NCc3ccc(OCc4ccccc4)cc3)nc(Nc3cccc(F)c3)n2)c1 [TCMDC-135137],60.27%,–
CS(=O)(=O)CCNCc1ccc(-c2ccc3c(Nc4ccc(Cl)cc4F)ccnc3c2)o1 [TCMDC-138445],0.4033%,–
Cc1ccc(Nc2nc(C)cc(NCc3ccc(-n4ccnc4)cc3)n2)cc1 [TCMDC-133454],13.72%,–
CCOc1ccc2nc(C)cc(NN=Cc3ccccc3F)c2c1 [TCMDC-142092],61.8%,–
CCn1c(-c2nonc2N)nc2c(-c3cc4ccccc4s3)ncc(C(=O)N3CCC(N)C3)c21 (stereo not drawn) [TCMDC-135281],101.1%,–
CC1(C)N=C(N)N=C(N)N1OCCCOc1ccc([N+](=O)[O-])cc1 [TCMDC-131610],2.796%,–
O=S(=O)(NC1CCC(CN2CCC(c3c[nH]c4ccccc34)CC2)CC1)c1ccc(Cl)c(Cl)c1 (stereo not drawn) [TCMDC-140164],18.4%,–
O=C(Nc1cccc(-c2nn3ccccc3c2-c2ccnc(Nc3ccccc3)n2)c1)c1cc(F)ccc1F [TCMDC-135823],-54.26%,–
